Results published in the supplement of paper PMC6522484.
± gives the standard deviation of the averaged measurements.

Experiments:
[1] = system: DLD1; assay: cell viability (CellTiter-Glo) relative to plate median (fraction of plate median); higher = more viable cells; conditions: 5 µM; treatment time 24 h; reporter: 7TFP
In short: (§1)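 Stable lentiviral TCF/Wnt firefly luciferase reporters (7TFP or TCF4/Wnt) were present in the colorectal cancer cell lines used. These cells received library compounds at a final 5 µM for 24 h, and parallel plates were read for firefly luciferase or CellTiterGlo luminescence. Each well was normalised to the plate median, and the value reported is the mean of two independent replicates.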

[2] = system: HCT116; assay: as above; conditions: 5 µM; treatment time 24 h; reporter: TCF4/Wnt
In short: as §1

[3] = system: SW480; assay: as above; conditions: 5 µM; treatment time 24 h; reporter: 7TFP
In short: as §1

[4] = system: DLD1; assay: TCF/Wnt firefly luciferase reporter signal relative to plate median (fraction of plate median); higher = higher Wnt reporter signal; conditions: 5 µM; treatment time 24 h; reporter: 7TFP
In short: as §1

[5] = system: SW480; assay: as above; conditions: 5 µM; treatment time 24 h; reporter: 7TFP
In short: as §1

SMILES	cell viability [1]	cell viability [2]	cell viability [3]	TCF/Wnt firefly luciferase reporter signal [4]	TCF/Wnt firefly luciferase reporter signal [5]
N#CN=C(NCCCCCCOc1ccc(Cl)cc1)Nc1ccncc1	0.954 ± 0.021	1.01 ± 0.03	0.87 ± 0.046	1.15 ± 0.057	1.14 ± 0.21
C#C[C@]1(O)CC[C@H]2[C@@H]3CCC4=CCCC[C@@H]4[C@H]3CC[C@@]21C	1 ± 0.094	1.04 ± 0.021	0.97 ± 0.0085	1.02 ± 0.033	0.905 ± 0.042
CCCN(CCC)C(=O)C(CCC(=O)O)NC(=O)c1ccccc1 (stereo not given)	0.921 ± 0.057	1.06 ± 0.035	0.904 ± 0.024	1.01 ± 0.024	1.06 ± 0.05
O=c1cc(-c2ccc(O)cc2)oc2ccc(O)cc12	1.11 ± 0.11	1.1 ± 0.099	1.035 ± 0.0071	1.03 ± 0.11	1.125 ± 0.0071
NC[C@H]1O[C@H](O[C@H]2[C@H](O)[C@@H](O[C@H]3O[C@H](CO)[C@@H](O)[C@H](N)[C@H]3O)[C@H](N)C[C@@H]2N)[C@H](N)[C@@H](O)[C@@H]1O	1.11 ± 0.028	0.997 ± 0.033	1.02 ± 0.052	1.03 ± 0.035	1.01 ± 0.021
Cn1c(=O)c2c(ncn2CC(O)CO)n(C)c1=O (stereo not given)	0.916 ± 0.016	0.996 ± 0.049	0.989 ± 0.03	1.09 ± 0.14	1.09 ± 0.05
CC12CCC3C(CC3(C)C)C(C)(CCC1=O)O2 (stereo not given)	0.908 ± 0.033	0.972 ± 0.069	0.892 ± 0.016	0.883 ± 0.23	0.889 ± 0.13
CN1C(=O)CC[C@H]1c1cccnc1	1.03 ± 0.035	1.1 ± 0.078	1.07 ± 0.014	1.06 ± 0.057	0.94 ± 0.073
C=C(C)[C@@H]1C[C@H]2O[C@](O)(C/C(C)=C\C(=O)/C=C(/C)C[C@@H]3OC(=O)[C@]24O[C@@H]34)[C@H]1O [bipinnatolide F]	1.02 ± 0.028	0.943 ± 0.018	0.94 ± 0.074	1.01 ± 0.059	0.994 ± 0.023
COC(=O)C[C@H]1C(C)(C)C(=O)[C@@H]2CC3C4=CC(=O)O[C@@H](c5ccoc5)[C@]4(C)CC[C@@H]3[C@@]1(C)C2=O (stereo not given in full)	0.924 ± 0.0042	1.01 ± 0.06	0.957 ± 0.03	1.04 ± 0.014	0.866 ± 0.062
NC(=O)c1ccccc1O	1.07 ± 0.014	0.991 ± 0.056	0.972 ± 0.014	0.993 ± 0.096	0.81 ± 0.12
O=C(c1c[nH]c2ccccc12)C(O)CO (stereo not given) [1-(3-Indolyl)-2,3-dihydroxypropan-1-one]	0.989 ± 0.072	1.02 ± 0.06	0.966 ± 0.046	1.12 ± 0.028	1 ± 0.079
CO[C@H]1C[C@H](O[C@H]2[C@H](C)[C@@H](O[C@@H]3O[C@H](C)C[C@H](N(C)C)[C@H]3OC(C)=O)[C@@H](C)C[C@@]3(CO3)C(=O)[C@H](C)[C@@H](OC(C)=O)[C@@H](C)[C@@H](C)OC(=O)[C@@H]2C)O[C@@H](C)[C@@H]1OC(C)=O	1.06	1.01 ± 0.19	0.956 ± 0.03	1.03 ± 0.11	0.945 ± 0.12
CC1=C(/C=C/C(C)=C/C=C/C(C)=C/C=C/C=C(C)/C=C/C=C(C)/C=C/C(=O)[C@]2(C)C[C@@H](O)CC2(C)C)C(C)(C)C[C@H](O)C1	0.98 ± 0.057	0.966 ± 0.1	0.997 ± 0.033	0.947 ± 0.058	1 ± 0.051
COC(=O)[C@@H]1OC(=O)C2OC23[C@@]1(C)CCC1[C@]2(C)C(C[C@@H](O)[C@]13C)C(C)(C)[C@H](OC(C)=O)C[C@@H]2OC(C)=O (stereo not given in full)	1.01 ± 0.091	1.01 ± 0.014	1.01 ± 0.035	1.1 ± 0.042	1 ± 0.11
